What was measured:
[1] = system: U-2932; experiment: growth inhibition by drug alone (1 - RLU/untreated control) (fraction); higher = stronger inhibition; conditions: 177Lu-lilotomab satetraxetan 0 ug/ml
Method in brief: (§1)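 With or without 18 h pretreatment by a radiolabelled anti-CD37 antibody conjugate (~600 MBq/mg; 0.5 µg/ml RIVA, 1 µg/ml U-2932), RIVA and U-2932 cells were washed and plated at 3,000 cells/well. Pre-printed compound doses were 10/100 nM for RIVA and 10/1,000 nM for U-2932. Growth inhibition uses RealTime-Glo RLU relative to the untreated no-drug wells. The calculation is 1 − RLU/mean of 48 such wells per plate, with reads daily from day 3 after 1 h at 37°C.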

[2] = system: RIVA; experiment: as above; conditions: 177Lu-lilotomab satetraxetan 0 ug/ml
Method in brief: as §1

[3] = system: U-2932; experiment: growth inhibition by drug plus 177Lu-lilotomab satetraxetan (1 - RLU/untreated control) (fraction); higher = stronger inhibition; conditions: 177Lu-lilotomab satetraxetan 1 ug/ml
Method in brief: as §1

[4] = system: RIVA; experiment: as above; conditions: 177Lu-lilotomab satetraxetan 0.5 ug/ml
Method in brief: as §1

Row | SMILES | growth inhibition by drug alone ([1]; 10 nM, time (day): 3) | growth inhibition by drug alone ([1]; 10 nM, time (day): 4) | growth inhibition by drug alone ([1]; 10 nM, time (day): 5) | growth inhibition by drug alone ([1]; 10 nM, time (day): 6) | growth inhibition by drug alone ([1]; 1000 nM, time (day): 3) | growth inhibition by drug alone ([1]; 1000 nM, time (day): 4) | growth inhibition by drug alone ([1]; 1000 nM, time (day): 5) | growth inhibition by drug alone ([1]; 1000 nM, time (day): 6) | growth inhibition by drug alone ([2]; 10 nM, time (day): 3) | growth inhibition by drug alone ([2]; 10 nM, time (day): 4) | growth inhibition by drug alone ([2]; 10 nM, time (day): 5) | growth inhibition by drug alone ([2]; 10 nM, time (day): 6) | growth inhibition by drug alone ([2]; 100 nM, time (day): 3) | growth inhibition by drug alone ([2]; 100 nM, time (day): 4) | growth inhibition by drug alone ([2]; 100 nM, time (day): 5) | growth inhibition by drug alone ([2]; 100 nM, time (day): 6) | growth inhibition by drug plus 177Lu-lilotomab satetraxetan ([3]; 10 nM, time (day): 3) | growth inhibition by drug plus 177Lu-lilotomab satetraxetan ([3]; 10 nM, time (day): 4) | growth inhibition by drug plus 177Lu-lilotomab satetraxetan ([3]; 10 nM, time (day): 5) | growth inhibition by drug plus 177Lu-lilotomab satetraxetan ([3]; 10 nM, time (day): 6) | growth inhibition by drug plus 177Lu-lilotomab satetraxetan ([3]; 1000 nM, time (day): 3) | growth inhibition by drug plus 177Lu-lilotomab satetraxetan ([3]; 1000 nM, time (day): 4) | growth inhibition by drug plus 177Lu-lilotomab satetraxetan ([3]; 1000 nM, time (day): 5) | growth inhibition by drug plus 177Lu-lilotomab satetraxetan ([3]; 1000 nM, time (day): 6) | growth inhibition by drug plus 177Lu-lilotomab satetraxetan ([4]; 10 nM, time (day): 3) | growth inhibition by drug plus 177Lu-lilotomab satetraxetan ([4]; 10 nM, time (day): 4) | growth inhibition by drug plus 177Lu-lilotomab satetraxetan ([4]; 10 nM, time (day): 5) | growth inhibition by drug plus 177Lu-lilotomab satetraxetan ([4]; 10 nM, time (day): 6) | growth inhibition by drug plus 177Lu-lilotomab satetraxetan ([4]; 100 nM, time (day): 3) | growth inhibition by drug plus 177Lu-lilotomab satetraxetan ([4]; 100 nM, time (day): 4) | growth inhibition by drug plus 177Lu-lilotomab satetraxetan ([4]; 100 nM, time (day): 5) | growth inhibition by drug plus 177Lu-lilotomab satetraxetan ([4]; 100 nM, time (day): 6)
1 | N#Cc1c(O)c2c(-c3ccc(-c4ccccc4O)cc3)csc2[nH]c1=O | 0.111 | 0.0478 | -0.0374 | -0.062 | 0.0299 | -0.017 | -0.0537 | 0.0109 | 0.017 | -0.0012 | -0.079 | -0.317 | -0.44 | -0.357 | -0.367 | -0.39 | 0.00586 | 0.0777 | 0.105 | 0.108 | 0.0618 | 0.0835 | 0.123 | 0.191 | 0.57 | 0.613 | 0.615 | 0.612 | 0.402 | 0.488 | 0.487 | 0.49
2 | COc1ccc(C2CC(c3ccccc3)=NN2c2ccc(S(N)(=O)=O)cc2)cc1 (centres undefined) | 0.0454 | 0.0281 | -0.0412 | -0.122 | -0.0544 | 0.00397 | -0.0999 | -0.129 | -0.0673 | -0.122 | -0.182 | -0.683 | -0.196 | -0.182 | -0.21 | -0.396 | 0.0153 | 0.0306 | 0.0246 | 0.0751 | -0.0784 | 0.0449 | -0.00789 | 0.0654 | 0.344 | 0.49 | 0.534 | 0.554 | 0.412 | 0.495 | 0.491 | 0.476
